activity, negative = inhibition and AC50 data for 58 compounds are collected here from PubChem BioAssay AID1851 (National Center for Advancing Translational Sciences (NCATS), 2009).

About 4,000 (25%) of roughly 16,000 compounds were called active. About 26% were inconclusive and are not listed. Only a sample is shown. Values without a mark were called inactive. The call rests on the fitted dose curve; in most records, active means well fitted curve in the direction sought with a large enough effect; inconclusive means small, poorly fitted or top-dose-only effect, or effect the other way; inactive means no such curve, though single readings can be large or run the other way.
On the % scale 0 is the no-effect control and ±100 the full control effect.

Cytochrome P450 2C9 (Homo sapiens), sequence (P11712 whole entry, looked up): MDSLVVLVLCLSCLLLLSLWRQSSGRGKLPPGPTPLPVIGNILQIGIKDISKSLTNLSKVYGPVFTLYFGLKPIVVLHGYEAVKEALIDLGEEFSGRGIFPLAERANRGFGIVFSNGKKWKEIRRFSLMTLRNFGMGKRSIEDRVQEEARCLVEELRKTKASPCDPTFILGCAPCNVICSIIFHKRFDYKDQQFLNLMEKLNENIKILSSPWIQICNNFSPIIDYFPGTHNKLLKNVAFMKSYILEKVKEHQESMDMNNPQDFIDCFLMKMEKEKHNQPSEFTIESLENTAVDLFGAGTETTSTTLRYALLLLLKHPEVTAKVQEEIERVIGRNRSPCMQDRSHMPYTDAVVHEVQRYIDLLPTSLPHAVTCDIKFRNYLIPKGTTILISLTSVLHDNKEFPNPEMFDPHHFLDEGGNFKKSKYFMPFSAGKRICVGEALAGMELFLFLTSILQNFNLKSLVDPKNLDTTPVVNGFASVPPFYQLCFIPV

The assay concerns the target Cytochrome P450 2C9 (Homo sapiens) (UniProt P11712). Nature of the assay: Cytochrome panel assay with activity outcomes. Particulars: recombinant CYP, pro-luciferin dealkylation, luminescence, p450-cyp2c9; series mostly up to 57.1 µM.
Turning to `O=S1(=O)N[C@H]2CC[C@@H]3NS(=O)(=O)N[C@H]4CC[C@H](N1)N4S(=O)(=O)N23`, the activity, negative = inhibition is -6.3% [at 11.4 µM].

Regarding `CCOc1ccccc1CNCCN1CCOCC1`, the AC50 entry was “inactive”.

In the case of `CCCCCOc1ccc(C(=O)NCC2(c3ccccc3)CCOCC2)cc1`, the AC50 is 2.82 µM (active).

Take `O=C(O)C1C2C=CC3(CN(Cc4ccccn4)C(=O)C13)O2` (stereo not drawn): the AC50 entry was “inactive”.

For the compound `COc1ncc2nc(C)c(=O)n(C3CC3)c2n1`, the AC50 result was “inactive”.

As for `O[C@@H](c1cc(C(F)(F)F)nc2c(Cl)cc(Cl)cc12)[C@@H]1CCCCN1`, the activity, negative = inhibition is 0.514% [at 11.4 µM].

In the case of `O=S(=O)(c1ccccc1)N1CCC2(CCN(Cc3nccs3)CC2)CC1`, the AC50 result is “inactive”.

On to `NC(=O)C[C@H](N)C(N)=O`, for which the activity, negative = inhibition was -1.03% [at 11.4 µM].

For the compound `N=C(N)SCC(=O)O`, the activity, negative = inhibition is -5.65% [at 11.4 µM].

Regarding `COc1ccc(C(=O)N2CC3(CC(c4cccc([N+](=O)[O-])c4)=NO3)C[C@H]2C(=O)NCC(N)=O)cc1` (stereo partly drawn), the AC50 result was “inactive”.

On to `CCOC(=O)C1(S(=O)(=O)c2ccc(Cl)cc2)CCN(Cc2ccc(Cl)cc2)CC1`, for which the AC50 was 3.55 µM (active).

Regarding `CCCc1nnc(SCC(=O)N2C(C)CCCC2C)n1CCCOC` (stereo not drawn), the AC50 entry is “inactive”.

Take `C/C=C\C[C@H](C)[C@H](O)[C@H]1C(=O)N[C@@H](CC)C(=O)N(C)CC(=O)N(C)[C@@H](CC(C)C)C(=O)N[C@@H](C(C)C)C(=O)N(C)[C@@H](CC(C)C)C(=O)N[C@@H](C)C(=O)N[C@@H](C)C(=O)N(C)[C@@H](CC(C)C)C(=O)N(C)[C@@H](CC(C)C)C(=O)N(C)[C@@H](C(C)C)C(=O)N1C`: the AC50 result was “inactive”.

On to `O=[N+]([O-])C1=CC=C2C(=NC3(CCCCC3)N2O)C1=NC1CCCCC1`, for which the AC50 is 3.55 µM (active).

For the compound `Cc1cc(NC(=O)NC(=O)c2ccc(F)cc2F)n[nH]1`, the AC50 result was “inactive”.

For the compound `CS(=O)(=O)Nc1cccc(-c2ccc3ncnc(NCCN4CCOCC4)c3c2)c1`, the activity, negative = inhibition is 19% [at 2.29 µM].

Regarding `CN(C)Cc1ccccc1-c1nc(NCc2cccs2)c2ccccc2n1`, the activity, negative = inhibition is 5.46% [at 2.29 µM].

Turning to `CCOC(=O)CC1C(=O)NCCN1S(=O)(=O)c1ccc(Cl)c(Cl)c1` (stereo not drawn), the AC50 result was “inactive”.

For the compound `O=C(O)[C@H]([C@H]1NCCS1)N1Cc2ccccc2C1`, the activity, negative = inhibition was 1.08% [at 11.4 µM].

Regarding `O=C(CSc1ccccn1)Nc1nc2ccc(Br)cc2s1`, the AC50 is 7.08 µM (active).

Consider `Clc1ccc(-c2nnc(-c3ccccc3)c(N3CCSCC3)n2)cc1`, for which the AC50 is 14.1 µM (active).

Take `O=C(CSc1nc2ccccc2[nH]1)NCCN1CCCCC1`: the AC50 entry was “inactive”.

In the case of `COc1ccc(Cc2ccccc2C(=O)O)c2ccccc12`, the concentration at half-maximal activity (AC50) is 3.98 µM (active).

In the case of `O=S(=O)(c1ccccc1)N1CCC[C@@]2(CCN(c3ccncc3)C2)C1`, the AC50 was 15.8 µM (active).

As for `Cc1[nH]n(C(C)(C)C)c(=O)c1Sc1ccccc1`, the AC50 is 7.08 µM (active).

As to `C/C(CCN1CCc2nc(-c3ccccc3)c(-c3ccccc3)cc2C1)=N\O[C@@H](C)c1cn([C@@H]2COC[C@@H]2O)nn1`, the activity, negative = inhibition is -10.5% [at 11.4 µM].

Take `CC1=c2c(oc3cc(O)c(Nc4c(C)cc(O)cc4O)c(C)c23)=CC(=O)C1=Nc1c(C)cc(O)cc1O`: the AC50 is 3.16 µM (active).

For the compound `CCc1nnc(NS(=O)(=O)c2ccc(N=Cc3c(C)[nH]n(-c4ccc(C)cc4)c3=O)cc2)s1`, the half-maximal activity concentration (AC50) was 8.91 µM (active).

As for `O=C(Nc1ccc(Cl)cc1Cl)c1cccc(N2C(=O)C=CC2=O)c1`, the half-maximal activity concentration (AC50) is 11.2 µM (active).

As for `O=c1[nH]c2cc([N+](=O)[O-])c([N+](=O)[O-])cc2[nH]c1=O`, the AC50 result is “inactive”.

In the case of `Cn1nc(C(F)(F)F)c(/C=N/OC(=O)c2ccccc2Cl)c1SCc1ccc(Cl)cc1`, the AC50 is 3.98 µM (active).

For the compound `Cc1cnc(CNc2nc(-c3ccccc3C)nc3ccccc23)cn1`, the activity, negative = inhibition is 18.8% [at 2.29 µM].

Turning to `CCOc1cc(/C=C2/NC(=O)N(CC(=O)Nc3cccc(C)c3)C2=O)ccc1OC`, the AC50 result was “inactive”.

Turning to `O=c1ccc(-c2ccccc2)n[nH]1`, the activity, negative = inhibition is 6.17% [at 11.4 µM].

Regarding `CC(C)(C)OC(=O)[C@H]([C@@H]1N[C@@H](C(=O)O)C(C)(C)S1)N1C(=O)c2ccccc2C1=O`, the activity, negative = inhibition is 19% [at 11.4 µM].

`O=C(O)CCc1nc(-c2ccccc2-n2cccc2)no1`: the activity, negative = inhibition was -3.02% [at 11.4 µM].

On to `Cc1cccc(OCC(=O)N2CCC(N3CCCCCC3)CC2)c1`, for which the AC50 entry was “inactive”.

Regarding `CCc1ccc2c(c1)c(N=NC1=NC(=O)CS1)c(O)n2CC`, the concentration at half-maximal activity (AC50) is 12.6 µM (active).

`CN(C)c1ncc2nc(-c3ccccc3)c(=O)n(CCC#N)c2n1`: the AC50 result is “inactive”.

In the case of `CC1CCCC(C)N1C(=O)C1CC(c2ccc(F)cc2)=NO1` (stereo not drawn), the AC50 was 10 µM (active).

Turning to `COc1ccc(-n2c(=O)c(-c3cccs3)nc3cnc(N4CCNCC4)nc32)cc1`, the AC50 entry was “inactive”.

Take `CC(C)NC(=O)N1CC2(CCN(S(=O)(=O)c3ccccc3)CC2)C1`: the AC50 entry was “inactive”.

Consider `COc1ccccc1-c1nc(N2CCOCC2)c2ccccc2n1`, for which the activity, negative = inhibition was 8.77% [at 2.29 µM].

Consider `COc1ccc(OC)c2[nH]c(=O)c(CCNS(=O)(=O)c3ccc(C)cc3)cc12`, for which the AC50 is 3.55 µM (active).

With `O=C1CC(c2ccc3c(c2)OCO3)CN1` (stereo not drawn), the AC50 entry was “inactive”.

As to `COc1ccc(C2C(=O)N(CCc3ccccc3)CC(=O)N2C2CCCC2)cc1` (stereo not drawn), the concentration at half-maximal activity (AC50) was 22.4 µM (active).

Turning to `COc1cccc(Nc2ncc3nc(-c4cn(C)c5ccccc45)c(=O)n(CCC#N)c3n2)c1`, the AC50 entry was “inactive”.

For `Oc1ccc(CNCc2ccccc2)c2cccnc12`, the activity, negative = inhibition is -9.84% [at 11.4 µM].

Regarding `CCOC(=O)C(NC(C)=O)C(=O)O` (stereo not drawn), the AC50 result is “inactive”.

With `CCOC(=O)N/N=C1/C[C@@H](O)[C@@H](O)[C@@H]2[C@@H]3C(=O)N(CC)C(=O)[C@H]3CC[C@@H]12`, the activity, negative = inhibition was 9.77% [at 11.4 µM].

Consider `O=C(Nc1ccc([N+](=O)[O-])cc1Cl)c1cc(Cl)ccc1O`, for which the concentration at half-maximal activity (AC50) is 0.631 µM (active).

Turning to `Cc1cc2nc3[nH]c4c(Cl)cc(Cl)cc4c3nc2cc1C`, the activity, negative = inhibition is -11.6% [at 11.4 µM].

Consider `N#C/C(=C\c1cccs1)C(=O)NCC1CCCO1` (stereo not drawn), for which the AC50 entry is “inactive”.

Take `CCCC(=O)Nc1nc2n(n1)C(c1ccccc1)CC(=O)N2` (stereo not drawn): the AC50 entry is “inactive”.

Regarding `Cc1ccc(CS(=O)(=O)CCC(=O)NCCCOC(C)C)cc1`, the AC50 result is “inactive”.

`CC1=NN(c2ccccc2)C(=O)/C1=C\N1CC(C)OC(C)C1` (stereo not drawn): the AC50 result is “inactive”.

On to `O=c1[nH][nH]c(C(F)(F)F)c1C=Nc1ccccc1`, for which the AC50 entry is “inactive”.

Turning to `CCCCNC(=O)[C@@H]1Cc2ccccc2N1C(=O)[C@H](N)CC`, the AC50 entry is “inactive”.
